Screening data (PubChem)
eIF4E 4G PPI – blocks eIF4E binding to eIF4G. AID 782. P63073+Q04637. actives 0.37% (n = 220,000). inhibition, % at 21.7 µM. TR-FRET eIF4E-eIF4GI(517-606) binding, 2 h;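 active = inhibition above about 30%, limit read from the data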
eIF4H FP inh – inhibitors of RNA binding by human eIF4H | inhibition, % at 35 µM | eIF4H fluorescence polarization binding assay | AID 2012 | Q15056 | actives 0.94% (n = 290,000);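 also: calls also rest on retests at 20 µM and on dose response follow-up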
PABP FP inh – blocks human PABP binding to poly(A) RNA; P11940; fluorescence polarization; calls only at 35 µM; actives 1% (n = 290,000); AID 2014;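 also: calls also rest on retests at 20 µM and on dose response follow-up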
PABP1 MLLE inh – blocks PAM2 peptide binding to the PABP1 MLLE domain | P11940 | GST-MLLE / FITC-PAM2 fluorescence polarization | inhibition, % at 20 µM | actives 0.36% (n = 360,000); in the data active = inhibition above about 35%, passing the limit was not always enough
Numbers stand for hits; [ ] = another dose, or the depositor's remark. In the library only some 1.5% were active in any assay of this set; here they are far more common. Unless noted, no rule for the calls is given here.

Results for Cn1nnnc1SCC(=O)Nc1c(Cl)cccc1Cl ?
eIF4E 4G PPI: inactive; eIF4H FP inh: inactive; PABP FP inh: inactive; PABP1 MLLE inh: inactive

What do the screens show for `O=C(Sc1cccc2cccnc12)c1ccccc1Br`?
eIF4H FP inh: inactive; PABP FP inh: inactive; PABP1 MLLE inh: 37

What do the screens show for `Cc1ccc(S(=O)(=O)N2CCN(C(=O)N3CCCCC3)CC2)c(C)c1`?
PABP1 MLLE inh: inactive

Results for CCOCc1nc(N)nc(N)c1-c1cccc(Cl)c1 ?
PABP1 MLLE inh: inactive

Results for O=C(NC(Cc1ccccc1)C(=O)O)/C(=C/c1ccc(Cl)cc1)NC(=O)c1ccccc1 (configuration not stated) ?
eIF4E 4G PPI: inactive; eIF4H FP inh: active; PABP FP inh: inactive; PABP1 MLLE inh: inactive

Results for COc1cc(/C=C2\N=C(c3ccccc3)NNC2=O)cc(OC)c1OC ?
eIF4E 4G PPI: inactive; eIF4H FP inh: inactive; PABP FP inh: inactive; PABP1 MLLE inh: inactive

What do the screens show for `CCOC(=O)c1ccccc1NC(=O)N1CCn2c(C)ccc2C1CC` (configuration not stated)?
eIF4E 4G PPI: inactive; eIF4H FP inh: inconclusive; PABP FP inh: active; PABP1 MLLE inh: inactive

How did Cc1ccc(F)cc1C(=O)N1CCCCC1c1cc(C(=O)NCc2ccccc2)no1 (configuration not stated) do in these assays?
PABP1 MLLE inh: inactive

How did CC(=O)Nc1ccc(SC[C@H](C)CN2CC[C@H](C(C)(C)C)CCC2=O)cc1 do in these assays?
PABP1 MLLE inh: 46

How did Cc1cc(C)n(CCCO)c(=O)c1C#N do in these assays?
eIF4E 4G PPI: inactive; eIF4H FP inh: inactive; PABP FP inh: inactive; PABP1 MLLE inh: inactive

Results for COc1ccc(NC(=O)C2(C)Cc3c(-c4cccc(C(F)(F)F)c4)ccnc3O2)cc1OC (configuration not stated) ?
PABP1 MLLE inh: inactive

What do the screens show for `CN(C)C(=O)c1ccc(SC(=S)NCc2ccccc2)cc1`?
PABP1 MLLE inh: inactive

Results for CCC(c1nnnn1Cc1ccco1)N(Cc1cc2cc(C)cc(C)c2[nH]c1=O)CC1CCCO1 (configuration not stated) ?
eIF4E 4G PPI: inactive; eIF4H FP inh: 20; PABP FP inh: inactive; PABP1 MLLE inh: inactive

How did COc1ccc(-c2nc(-c3ccccc3OC)no2)cc1OC do in these assays?
eIF4E 4G PPI: inactive; eIF4H FP inh: inactive; PABP FP inh: inactive; PABP1 MLLE inh: inactive

How did CCOC(=O)C1=C[C@@H](C2CCCC2)N(S(=O)(=O)c2ccc([N+](=O)[O-])cc2)[C@H]1c1ccccc1 do in these assays?
PABP1 MLLE inh: inactive

What do the screens show for `Cc1cc(C)n(-c2nnc3n2N=C(c2c[nH]c4ccccc24)CS3)n1`?
eIF4E 4G PPI: inactive; eIF4H FP inh: inactive; PABP FP inh: inactive; PABP1 MLLE inh: inactive

How did N=C1/C(=C/c2ccco2)C(=O)N=C2SC(CC(=O)N3CCCC3)=NN12 do in these assays?
eIF4H FP inh: 79; PABP FP inh: active; PABP1 MLLE inh: inactive

How did CCOc1ccccc1NC(=O)C1CCN(S(=O)(=O)c2cccc3cccnc23)CC1 do in these assays?
eIF4E 4G PPI: 57.4[fluorescence artefact?]; eIF4H FP inh: inactive; PABP FP inh: inactive; PABP1 MLLE inh: inactive

How did Cc1ccc(F)c(C(=O)N2CCCC(C)(C(=O)NS(=O)(=O)C3CC3)C2)c1F (configuration not stated) do in these assays?
PABP1 MLLE inh: inactive

Results for COc1ccc(-c2ccc(CN3C(C)C(=O)N(Cc4cn(Cc5ccco5)nn4)CCS3(=O)=O)cc2)cc1 (configuration not stated) ?
PABP1 MLLE inh: inactive

Results for CCOc1ccc2nc(SCC(=O)c3ccc(Cl)s3)sc2c1 ?
eIF4E 4G PPI: inactive; eIF4H FP inh: 54.9; PABP FP inh: active; PABP1 MLLE inh: inactive

What do the screens show for `NN1C(=O)/C(=C\c2ccco2)SC1=S`?
eIF4E 4G PPI: inactive; eIF4H FP inh: 106.5; PABP FP inh: active; PABP1 MLLE inh: inactive

Results for CCc1nc2ccc(C(=O)Nc3cccc(OC)c3)cn2c1N(C)CCCc1ccccc1 ?
PABP1 MLLE inh: inactive
